Assay results published in PubChem BioAssay (NCATS).
Values without a mark were called inactive. The source made the active and inactive calls. Calls come from the whole dose curve; as a rule, active = well fitted curve in the direction sought with a large enough effect; inactive = no such curve, though single readings can be large or run the other way.

Target: Alpha-galactosidase A (Homo sapiens) (UniProt P06280)
Assay: Counterscreen for Glucocerebrosidase Inhibitors: qHTS Assay for Human alpha-Galactosidase at pH 4.5 (AID 992); note: 0% is about no effect
Settings: purified enzyme, fluorogenic substrate; series mostly up to 76.9 µM; activity change, negative = inhibition: at the top concentration
Text: NIH Chemical Genomics Center [NCGC]
NIH Molecular Libraries Screening Centers Network [MLSCN]
PI Name: Zheng, Wei [NIH]
Alpha-galactosidase is a homodimeric glycoprotein that hydrolyzes the terminal alpha-galactosyl moieties from glycolipids and glycoproteins. Deficiency of this enzyme results in Fabry Disease with progressive accumulation of globotriaosylceramide and other glycosphingolipids in vascular endothelial cells that causes renal failure, myocardial infarction and stroke, and premature death in patients. It has reported that the improper folding and trafficking of alpha-galactosidase resulted from the genetic mutations may account for a significant numbers of Fabry patients. […] We optimized this alpha-galactosidase assay in 1536-well plate format for identifying the novel small molecule inhibitors with the structures other than the sugar analogs in order to develop the new pharmacological chaperones.
NCGC Assay Protocol Summary:
This is a fluorogenic enzyme assay with 4-Methylumbelliferyl alpha-D-galactopyranoside as the substrate and human […] as the enzyme preparation. Upon the hydrolysis of this fluorogenic substrate, the resulting product, […]. 4-Methyllumbelliferone, can be excited at 365 nm and emits at 440 nm which can be detected by a standard fluorescence plate reader. Data were normalized to the controls for basal activity (without enzyme) and 100% activity (with enzyme). In the AC50 values were determined from concentration-response data modeled with the standard Hill equation.
Assay buffer: 50 mM citric acid, 0.005% Tween-20, pH 4.5. (pH 4.5 is an optimal condition for this enzyme assay)
1536-well assay protocol for the human alpha-galactosidase:
(1) Add 2 ul/well of enzyme (2 nM final)
(2) Add 23 nL compounds in DMSO solution. The final titration was 0.7 nM to 77 uM.
(3) Add 1 ul of substrate (80 uM final)
(4) Incubate at room temperature for 20 min.
(5) Add 2 ul stop solution (1M NaOH and 1M Glycine mixture, pH 10)
(6) Detect the assay plate in a ViewLux plate reader (PerkinElmer) with Ex=365 nm and Em=440nm.
Keywords: Alpha-galactosidase, Fabry Disease, pharmacological chaperone, chaperone therapy, high throughput screening, alpha-galactosidase inhibitor, MLSMR, MLSCN, NIH Roadmap, qHTS and NCGC

Chain of Alpha-galactosidase A (Homo sapiens) (P06280 whole entry, looked up): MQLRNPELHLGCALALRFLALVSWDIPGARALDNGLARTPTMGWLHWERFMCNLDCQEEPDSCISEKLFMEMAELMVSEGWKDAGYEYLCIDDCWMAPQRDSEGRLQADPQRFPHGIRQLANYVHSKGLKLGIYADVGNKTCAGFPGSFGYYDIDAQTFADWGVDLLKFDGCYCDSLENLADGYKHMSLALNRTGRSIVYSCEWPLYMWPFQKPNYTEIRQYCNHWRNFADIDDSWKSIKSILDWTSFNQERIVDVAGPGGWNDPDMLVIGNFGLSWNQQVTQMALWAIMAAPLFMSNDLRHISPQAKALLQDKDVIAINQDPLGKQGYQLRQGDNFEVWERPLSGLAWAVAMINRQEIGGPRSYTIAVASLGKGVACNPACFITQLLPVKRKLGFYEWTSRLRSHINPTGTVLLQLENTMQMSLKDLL

Row | Compound | activity change, negative = inhibition [%] | outcome
1 | Cn1cnc(CCN)c1 | -0.282 | 
2 | O=C1CCCN1CC#CCN1CCCC1 | 0.806 | 
3 | Cc1nc(-c2ccc(-c3ccc(C(=O)N4CCc5cc6c(cc54)C4(CCN(C)CC4)CO6)cc3)c(C)c2)no1 | -9.05 | 
4 | c1ccc(CCCN2CCN(CCOC(c3ccccc3)c3ccccc3)CC2)cc1 | -9.22 | 
5 | Cc1c(C(=O)c2cccc3ccccc23)c2cccc3c2n1[C@H](CN1CCOCC1)CO3 | -14 | 
6 | CC1=NN=C(c2ccc(N)cc2)c2cc3c(cc2C1)OCO3 | -5.22 | 
7 | CNCCc1c[nH]c2ccc(O)cc12 | -1.44 | 
8 | CNCCc1ccc(O)c(O)c1 | -2.01 | 
9 | C[C@]12N[C@H](Cc3ccccc31)c1ccccc12 |  | inactive
10 | Cc1nccc2c1[nH]c1ccccc12 | 1.57 | 
11 | C#CCOC(=O)C1=CCCN(C)C1 | 1.58 | 
12 | CC(C)Oc1cccnc1N(C)C1CCN(Cc2ccccc2)CC1 | -0.64 | 
13 | S=C(NC1CCCCC1)N1CCC(c2cnc[nH]2)CC1 | -1.55 | 
14 | COc1ccc2c(c[n+](C)c3c4cc5c(cc4ccc23)OCO5)c1OC | -1.64 | 
15 | CCCN1CCO[C@@H]2c3cc(O)ccc3OC[C@H]21 |  | inactive
16 | NCc1cc(=O)[nH]o1 | -0.551 | 

Row | Compound | activity change, negative = inhibition [%] | outcome
17 | CCCN1CCC[C@H](c2cccc(O)c2)C1 |  | inactive
18 | C[C@@H]1O[C@H](C[N+](C)(C)C)C[C@H]1O | -2.02 | 
19 | O=C(O)Cc1cnc[nH]1 | -0.0475 | 
20 | Clc1cnc(Oc2ccc(Oc3ncc(Cl)cc3Cl)cc2)c(Cl)c1 | -0.391 | 
21 | NCCc1c[nH]c2ccccc12 | -1.17 | 
22 | O=C(O)CC[N+](=O)[O-] | 0.846 | 
23 | NC(N)=NOCCC(N)C(=O)O (stereo unspecified) | -0.0706 | 
24 | NC(=NCCC[C@H](N)C(=O)O)N[N+](=O)[O-] | -5.32 | 
25 | CC(=O)NCCc1c[nH]c2ccccc12 | -1.92 | 
26 | CCCCc1ccc(C(=O)O)nc1 | -0.0872 | 
27 | CC[C@@]1(O)C(=O)OCc2c1cc1n(c2=O)Cc2cc3ccccc3nc2-1 | 82.3 | 
28 | NCCc1c[nH]c2ccc(O)cc12 | 0.705 | 
29 | c1ccc2sc(C3(N4CCCCC4)CCCCC3)cc2c1 | -1.47 | 
30 | CN[C@@H]1C[C@@H](c2ccc(Cl)c(Cl)c2)c2ccccc21 | -4.47 | 
31 | CCCN(CCC)[C@@H]1CCc2ccc(O)cc2C1 |  | inactive
